Laboratory results as given in PubChem BioAssay (Tox21).
Results filed as inconclusive are left out. Values without a mark were called inactive. Active and inactive are the calls of the source. Calls come from the whole dose curve; as a rule, active = well fitted cell-killing curve with a large enough effect in the repeat runs; inconclusive = weak or mixed curves, or effect the other way; inactive = flat fitted curve, though single readings scatter.

assay: qHTS RealTime-Glo MT Cell Viability Assay in HepG2 cells - 40 hour (AID 1224870); conditions: RealTime-Glo luminescence; series mostly up to 76.8 µM; activity change, negative = cytotoxic: at the top concentration; note: nearly all actives have a fitted effect of over 50% in size
Excerpt: National Center for Advancing Translational Sciences [NCATS]
NIH Chemical Genomics Center [NCGC]
U.S. Environmental Protection Agency [EPA]
National Institutes of Environmental Health Sciences [NIEHS]
National Toxicology Program [NTP]
U.S. Food and Drug Administration [FDA]
Measure of cell viability is critical in the cell-base assay. Analysis of cell viability is necessary for the characterization of cell responses to cytotoxic drugs and environmental stress. A RealTime-Glo MT Cell Viability Assay to monitor cell viability in real time of continues cell culture during 40 hours of compound treatment was used to screen Tox21 10K library compounds in HepG2 cells. The RealTime-Glo MT Cell Viability Assay is a nonlytic, homogeneous, bioluminescent method to measure cell viability in real time using a simple, plate-based method. The assay involves adding NanoLuc luciferase and a cell-permeant prosubstrate to cells in culture. Viable cells reduce the proprietary prosubstrate to generate a substrate for NanoLuc luciferase. This substrate diffuses from cells into the surrounding culture medium, where it is rapidly used by the NanoLuc Enzyme to produce a luminescent signal. The signal correlates with the number of viable cells, making the assay well suited for cytotoxicity studies.
Tox21 Assay Protocol Summary:
The mixture of HepG2 cell suspension and reagents were dispensed at 600cells/6 ul/well in 1536-well tissue culture treated black solid bottom plates using a Multidrop dispenser. After the assay plates were incubated at a 37 C/5% CO2 incubator for 5 hours, 23 nL of compounds dissolved in DMSO, positive and negative controls was transferred to the assay plate by a pintool work station. The plates were incubated at 37 C for 40 hours. The luminescence intensity were measured at 0h, 8h, 16h, 24h, 32h and 40h time points using ViewLux plate reader during compound treatment.
% is set by controls: 0 for no effect and ±100 for the full control effect; potency is the fitted concentration of half-maximal effect.

Compared with `Cc1c(C)c2c(c(C)c1O)CC[C@@](C)(CCC[C@H](C)CCC[C@H](C)CCCC(C)C)O2`, `CCC(C)(CCC(C)C)C(=O)[O][Sn]([CH3])([CH3])[O]C(=O)C(C)(CC)CCC(C)C` (stereo not given) is higher in “activity change, negative = cytotoxic” value: -16.4% for the first, 0.556% for the second.

Going from `CC1(C)CCC[C@]2(C)[C@H]3CCO[C@]3(C)CC[C@@H]12` to `CC(C)(C)C1CCC(=O)CC1`, the “activity change, negative = cytotoxic” value falls from 0.0074% to -3.6%.

Compared with `COc1ccc(NC(=O)CC(C)=O)cc1`, `CNc1ccc([N+](=O)[O-])cc1` is higher in “activity change, negative = cytotoxic” value: -0.543% for the first, -0.27% for the second.

Compared with `CC(CCc1ccccc1)NCC(O)c1ccc(O)c(C(N)=O)c1` (stereo not given), `COc1cc(S(=O)(=O)O)c(C)cc1N=Nc1c(O)ccc2cc(S(=O)(=O)O)ccc12` is lower in “activity change, negative = cytotoxic” value: 4.23% for the first, -28% for the second.

Going from `CN(C)Cc1cc(C(C)(C)C)c(O)c(C(C)(C)C)c1` to `CCN(CC)c1ccc2c(-c3ccc(S(=O)(=O)O)cc3S(=O)(=O)[O-])c3ccc(=[N+](CC)CC)cc-3oc2c1`, the “activity change, negative = cytotoxic” value falls from -2.99% to -21.2%.

Compared with `OC1CCC(C2CCCCC2)CC1` (stereo not given), `OCC(F)(F)F` is lower in “activity change, negative = cytotoxic” value: 1.08% for the first, -3.43% for the second.

Compared with `[Cl][Pt-2]([Cl])([Cl])[Cl]`, `C=CC(=O)OCCOC(=O)C=C` is higher in “activity change, negative = cytotoxic” value: -9.01% for the first, -0.878% for the second.

First: Cc1ccc(C)cc1
Second: O=S(=O)(O)c1ccccc1/C=C/c1ccc(-c2ccc(/C=C/c3ccccc3S(=O)(=O)O)cc2)cc1
The “activity change, negative = cytotoxic” value of the first is lower: -0.742% for the first, 3.81% for the second.

First: CCCCCCCCCCCCOCCOCCOCCOCCOCCOCCOCCOCCOCCO
Second: CCCCCCCCCCC[C@@H](C[C@@H]1OC(=O)[C@H]1CCCCCC)OC(=O)[C@H](CC(C)C)NC=O
The “activity change, negative = cytotoxic” value of the first is lower: -21.8% [at 35.3 µM] for the first, -7.04% [at 35.3 µM] for the second.

Compared with `COC1=C(OC)C(=O)C(CCCCCCCCCCO)=C(C)C1=O`, `O=C1CCc2cc(OCCCCc3nnnn3C3CCCCC3)ccc2N1` is higher in “activity change, negative = cytotoxic” value: -2.26% [at 35.3 µM] for the first, -1.47% [at 35.3 µM] for the second.

Compared with `CC(C)=CCNc1ncnc2c1ncn2[C@@H]1O[C@H](CO)[C@@H](O)[C@H]1O`, `O=c1[nH]c(=O)n([C@H]2C[C@H](O)[C@@H](CO)O2)cc1F` is higher in “activity change, negative = cytotoxic” value: -14.3% [at 35.3 µM] for the first, 5.43% [at 35.3 µM] for the second.

Compared with `Cc1cccc(C)c1NC(=O)c1ccc(N)cc1`, `Nc1ccc(C(=O)O)c(O)c1` is higher in “activity change, negative = cytotoxic” value: -1.8% [at 35.3 µM] for the first, 0.064% [at 35.3 µM] for the second.

Compared with `COc1ccc2c(c1)c(CC(=O)OC/C=C(\C)CC/C=C(\C)CCC=C(C)C)c(C)n2C(=O)c1ccc(Cl)cc1`, `CCOc1ccc2ccccc2c1C(=O)N[C@@H]1C(=O)N2[C@@H]1SC(C)(C)[C@@H]2C(=O)O` is higher in “activity change, negative = cytotoxic” value: 0.287% [at 35.3 µM] for the first, 1.5% [at 35.3 µM] for the second.

First: Cc1cc(C(C)(C)C)cc(C)c1CC1=NCCN1
Second: Cc1cc(-n2nc3ccc(Cl)cc3n2)c(O)c(C(C)(C)C)c1
The “activity change, negative = cytotoxic” value of the first is higher: 0.65% [at 35.3 µM] for the first, -0.882% [at 35.3 µM] for the second.

First: CNC(=O)c1ccccc1Sc1ccc2c(/C=C/c3ccccn3)n[nH]c2c1
Second: CN1CCN2c3ccccc3Cc3ccccc3C2C1 (stereo not given)
The “activity change, negative = cytotoxic” value of the first is lower: -6.61% [at 35.3 µM] for the first, -5.51% [at 35.3 µM] for the second.

First: Cc1c(N)cccc1C(F)(F)F
Second: C=C(CC)C(=O)c1ccc(OCC(=O)O)c(Cl)c1Cl
The “activity change, negative = cytotoxic” value of the first is higher: -1.47% [at 35.3 µM] for the first, -22.2% [at 35.3 µM] for the second.

`O=C(O)O` gave an activity change, negative = cytotoxic of 19% [at 6.97 µM].

In the case of `CC(=O)[C@H]1CC[C@H]2[C@@H]3CCC4=CC(=O)CC[C@]4(C)[C@H]3CC[C@]12C`, the Potency is reported as “inactive”.
In the case of `O=C(O)c1cc(O)c2ccccc2c1O`, the Potency is reported as 21.9 µM (active).
For `C=CC(=O)Nc1cc2c(Nc3ccc(F)c(Cl)c3)ncnc2cc1OCCCN1CCOCC1`, the Potency was 10.7 µM (active).
In the case of `COc1cccc2c1C(=O)c1c(O)c3c(c(O)c1C2=O)C[C@@](O)(C(C)=O)C[C@@H]3O[C@H]1C[C@H](N)[C@H](O)[C@H](C)O1`, the Potency is reported as 19.6 µM (active).
In the case of `Oc1ccccc1O`, the Potency is reported as “inactive”.

First: C[C@H]1NCc2cc(-c3ccc4c(=O)c(C(=O)O)cn(C5CC5)c4c3OC(F)F)ccc21
Second: CC(C)Cn1cnc2c(N)nc3ccccc3c21
The activity change, negative = cytotoxic of the first is lower: -10.9% [at 15.8 µM] for the first, 1.75% [at 15.8 µM] for the second.
